This is a sample that favours compounds with a hit; in the whole collection about 3.6% have one here.
HSF-1 act – HSF-1 activators, primary screen, NIH3T3-HGL cells, MG132 stress, luminescence, single point; AID 504408, 2011; NIH3T3-HGL HSF-1 luciferase reporter, 8 h; 100% = twice DMSO control signal; activation, % at 9 µM; 1.7% of 300,000 active;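 active means mean replicate activation of at least 50% with a set share of replicates each reaching 50%; inconclusive means only one of those two conditions met; inactive means mean below 50% and too few replicates reaching it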
TROY NFkB inh – inhibitors of TROY-driven NF-kB signaling, primary screen, Q293 LMP1-TROYcd cells, NF-kB luciferase, uHTS | Q293 LMP1-TROYcd NF-kB luciferase reporter, 4 h | inhibition, % at 10 µM | 0.98% of 360,000 active;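 active means compounds whose plate-normalised and pattern-corrected inhibition of the luciferase reporter signal at the single screening dose is 50% or more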
LMP1 NFkB inh – EBV LMP1-driven NF-kappaB luciferase reporter inhibitors, primary screen, cell-based, luminescence, single point | LMP1-induced NF-kappaB luciferase reporter cells | inhibition, % at 12.5 µM | 0.69% of 350,000 active | AID 504558, 2011; in the data active means inhibition above about 41%; inconclusive means no clear call, values can overlap the other calls
LGR2 inh – inhibitors of bursicon-induced LGR2 CRE-luciferase signal, primary screen, cell-based, HEK293, CRE-luciferase reporter, bursicon stimulation; inhibition, % at 9.99 µM; bursicon-stimulated, 4 h; 0.35% of 380,000 active; Drosophila bursicon receptor LGR2 (rickets); AID 720647, 2013;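 active means drop in luminescence signal, shown as inhibition above about 50% in the replicate tests, limit read from the data, passing the limit was not always enough; inconclusive means probably only some replicates passing the limit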;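 further: agonist challenge used bursicon conditioned medium at about half maximal strength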
TWEAK-Fn14 inh – inhibitors of TWEAK-Fn14 signaling, primary screen, luciferase reporter cells, uHTS; TWEAK-stimulated Fn14 reporter cells, luciferase luminescence, 8 h; 2% of 360,000 active; inhibition, % at 10 µM; AID 1159606, 2016; in the data active means inhibition above about 50%
HSF1 inhib – HSF1 inhibitors in luciferase reporter cells, primary screen, cell-based, NIH3T3, luminescence; NIH3T3-HGL HSE-luciferase, MG132-induced, luminescence 8 h; hits give low values; activity change, negative = inhibition, % at 7.5 µM (by protocol); 0.77% of 300,000 active;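 active means more than half of replicate wells show activity change below -50%, luminescence cut by over half; inconclusive means some wells, but at most half, below -50%; inactive means no replicate well below -50%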;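 further: luciferase reports HSF-1 transcriptional activity via heat shock element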
Each line names hits and unclear results; the compound was inactive in the other large screens.

C[C@@H]1CCCCO[C@@H](CN(C)S(=O)(=O)c2ccccc2)[C@H](C)CN([C@H](C)CO)C(=O)c2cc(NC(=O)Cc3ccccc3)ccc2O1	none (no result: HSF-1 act, TROY NFkB inh, LMP1 NFkB inh, TWEAK-Fn14 inh, HSF1 inhib)
O=C(Nc1ccccc1Cl)C1CCCN(S(=O)(=O)c2cccc3cccnc23)C1 (configuration not stated)	none
Cc1c(N=Cc2ccc(O)c(Br)c2)cccc1[N+](=O)[O-]	LMP1 NFkB inh 47.1
Cc1cccc(Oc2coc3cc(OC(=O)c4cccs4)ccc3c2=O)c1	HSF-1 act 59 (no result: LGR2 inh)
O=S(=O)(N1CCCCC1)N1CCN(c2ccc(F)cc2)CC1	HSF1 inhib -71 (no result: LGR2 inh)
Cc1noc(C)c1NC(=O)Nc1ccc2c(c1)C(=O)N([C@@H](C)CO)C[C@H](C)[C@H](CN(C)C(=O)Nc1ccc(F)cc1)O2	none (no result: HSF-1 act, TROY NFkB inh, LMP1 NFkB inh, TWEAK-Fn14 inh, HSF1 inhib)
Cc1cnc(NC(=O)Cc2c[nH]c3ccccc23)s1	none
COc1cccc(C(c2sc3nc(C)nn3c2O)N2CCN(C(=O)c3ccco3)CC2)c1 (configuration not stated)	HSF1 inhib -85
O=[N+]([O-])c1cc(S(=O)(=O)C(F)(F)F)ccc1Sc1nc2ccccc2s1	HSF1 inhib inconclusive (no result: LGR2 inh)
CCC(=O)N1CCN(c2ccc(NC(=O)c3ccc([N+](=O)[O-])o3)cc2)CC1	HSF1 inhib -75.7
COc1cccc(OCc2ccc(Cl)cc2)c1C#N	HSF-1 act 61
COC(=O)C1=NN(C(=O)c2cccc(Br)c2)C(O)(c2ccc(Cl)cc2)C1 (configuration not stated)	HSF-1 act 183
CCc1nnc(NC(=O)CN2CCC(O)(c3ccccc3OC)CC2)s1	none
Cc1csc(NC(=O)c2ccc3ccccc3n2)n1	HSF-1 act 54.7
CCCSc1nnc2n(-c3ccccc3OC)c(=O)c3c4c(sc3n12)CCC4	HSF-1 act 59 (no result: TROY NFkB inh, LGR2 inh)
N#Cc1c(N)c(C#N)c(-c2ccc3c(c2)OCO3)c2c1CCCC2	none
CNC(=O)C[C@@H]1CC[C@H]2[C@@H](COc3ccc(NC(=O)C4CCCCC4)cc3C(=O)N2C)O1	none (no result: HSF-1 act, TROY NFkB inh, LMP1 NFkB inh, TWEAK-Fn14 inh, HSF1 inhib)
Cc1cnc(NC(=O)c2ccc3c(c2)OCCO3)s1	TROY NFkB inh 85, LMP1 NFkB inh 79, LGR2 inh 96, TWEAK-Fn14 inh 103 (no result: HSF-1 act, HSF1 inhib)
COc1ccc(C(=O)SC2=NCCS2)cc1	TWEAK-Fn14 inh 54
CC1CCCCC1NC(=O)COC(=O)c1c2c(nc3ccccc13)/C(=C/c1ccco1)CC2 (configuration not stated)	TWEAK-Fn14 inh 50.4 (no result: LGR2 inh)
Cc1cc(C(=O)NCc2ccc(Cl)cc2)n(-c2ccccc2)n1	HSF1 inhib -68
CO[C@H]1CC[C@@H]2CCOc3ccc(C#N)cc3C(=O)N(C)CCCC(=O)N(C)C[C@H]1O2	none (no result: HSF-1 act, TROY NFkB inh, LMP1 NFkB inh, TWEAK-Fn14 inh, HSF1 inhib)
COc1ccc(NC(=O)Nc2ccc3c(c2)C(=O)N([C@H](C)CO)C[C@@H](C)[C@H](CN(C)C(=O)NC2CCCCC2)OCCCC[C@@H](C)O3)cc1	none (no result: HSF-1 act, TROY NFkB inh, LMP1 NFkB inh, TWEAK-Fn14 inh, HSF1 inhib)
O=C(C[C@H]1CC[C@H](NC(=O)NC2CCCCC2)[C@H](CO)O1)NCc1ccccc1	none (no result: HSF-1 act, TROY NFkB inh, LMP1 NFkB inh, TWEAK-Fn14 inh, HSF1 inhib)
O=C(c1ccco1)N(Cc1cccc([N+](=O)[O-])c1)c1ccc(Br)cc1	none
CCCN1[C@@H]2Cn3c(ccc(-c4ccc(OC)cc4)c3=O)[C@H]1[C@@H](C(=O)NCC)[C@@H]2CO	none (no result: HSF-1 act, TROY NFkB inh, LMP1 NFkB inh, TWEAK-Fn14 inh, HSF1 inhib)
C[C@@H]1CCCCO[C@@H](CN(C)Cc2ccc3c(c2)OCO3)[C@H](C)CN([C@H](C)CO)C(=O)c2cc(NC(=O)Nc3cccc4ccccc34)ccc2O1	none (no result: HSF-1 act, TROY NFkB inh, LMP1 NFkB inh, TWEAK-Fn14 inh, HSF1 inhib)
Fc1ccc(-c2cn3ccccc3n2)cc1	HSF-1 act 60
Cc1ccc(S(=O)(=O)Nc2cccc3c2O[C@@H](CN(C)Cc2ccc(C(=O)O)cc2)[C@H](C)CN([C@H](C)CO)C3=O)cc1	none (no result: HSF-1 act, TROY NFkB inh, LMP1 NFkB inh, TWEAK-Fn14 inh, HSF1 inhib)
O=C(c1ccc(S(=O)(=O)c2cccc(Cl)c2)c([N+](=O)[O-])c1)N1CCN(Cc2ccccc2)CC1	TWEAK-Fn14 inh 84
COc1cccc2[nH]c3c(N4CCN(Cc5ccc6c(c5)OCO6)CC4)ncnc3c12	none (no result: TROY NFkB inh, LMP1 NFkB inh, LGR2 inh, TWEAK-Fn14 inh)
COc1ccc2nc(NC(=O)Cc3cccs3)sc2c1	HSF-1 act 64.6 (no result: LGR2 inh)
CCC1=CC(c2ccccc2)n2ncnc2N1 (configuration not stated)	HSF1 inhib -84
CCC(=O)Nc1cccc(NC(=O)c2cc3ccccc3o2)c1	none
